Pf growth 48h – P. falciparum growth inhibition at 48 hours (one generation). AID 504832. P. falciparum luciferase growth in erythrocytes, 48 h. Potency, µM (doses to about 28.7 µM), for inactives: top-dose activity change, negative = inhibition, most hits filed as inhibitors. 310,000 tested, 5.9% active
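Luciferase-expressing parasites in RBCs, 2% Hct / 0.1% parasitemia final; RPMI 1640 + 0.5% Albumax; 37 C, 5% CO2, one generation; luminescence read-out, lower signal = inhibition.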
HCV inhibitor – HCV inhibition; Huh7.5.1 HCVcc-Cre infection, luciferase reporter, 44 h; Potency, µM (top dose mostly 41.8 µM), for the others: top-dose activity change, negative = inhibition, most hits filed as inhibitors; 340,000 tested, 3.4% active; AID 651820
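After 44 h co-culture of compound, cells and HCVcc-Cre (~0.5 moi), substrate is added for 15 min at room temperature and luciferase measured over 15 sec. Cells were seeded at 1,000/well and pre-cultured 4 h.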
AMA1-RON2 inh – AMA1-RON2 (P. falciparum) interaction inhibition; AlphaScreen AMA1-biotinylated RON2 peptide binding; AID 720542; Potency, µM (titrated, usually from 58.2 µM), for inactives: at the highest dose activity change, negative = inhibition, most hits filed as inhibitors; 360,000 tested, 0.2% active;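 note: 0% = vehicle wells and -100% = peptide control; nearly all actives have a fitted effect of over 45% in size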
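AMA1 (3D7) with his tag at 25 nM final met compounds first, then biotinylated RON2 peptide at 25 nM; detection used donor plus acceptor beads, 10 µg/mL apiece, read by AlphaScreen after 30 min at room temperature.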
Pf growth 96h – P. falciparum growth inhibition at 96 hour, primary screen for plastid delayed-death inhibitors | P. falciparum luciferase reporter growth, 96 h | Potency, µM (doses to about 28.7 µM), without a hit: at the highest dose activity change, negative = inhibition, usual class: inhibitors | 320,000 tested, 6.9% active
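Parasite growth measured via integrated firefly luciferase reporter in P. falciparum. Infected erythrocytes at 2% hematocrit, 0.05% parasitemia final were treated 96 hours at 37 C under 5% CO2, and luminescence was read.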
Active calls of the source: *; ? = inconclusive; . = no result shown; [ ] = dose if it differs, or a comment. Most compounds without a hit are left out; they make up all but 11% or so of the library. Calls come from the whole dose curve; as a rule, active = well fitted curve in the direction sought with a large enough effect; inconclusive = small, poorly fitted or top-dose-only effect, or another doubt; inactive = no such curve, though single readings can be large; an effect the other way counts as inactive or inconclusive. Unless noted, % is set by controls: 0 for no effect and ±100 for the full control effect; potency is the fitted concentration of half-maximal effect.

SMILES	Pf growth 48h	HCV inhibitor	AMA1-RON2 inh	Pf growth 96h
COc1ccc(NC(=O)Cc2csc(NC(=O)Nc3ccccc3OC)n2)c(OC)c1	-8%	-28%	-29%	0%
COc1cccc(-n2c(SCC(=O)O)nnc2-c2cccnc2)c1	16%	6%	0%	?
COc1ccccc1C(=O)NCC(=O)N1CCN(S(=O)(=O)c2ccccc2C(F)(F)F)CC1	?	1%	-8%	8.3µM*
O=C(Nc1ccc([N+](=O)[O-])cc1Cl)c1cccc([N+](=O)[O-])c1	.	.	-5%	.
CC(=O)c1cccc(NC(=O)CSc2nc3ccccc3c(=O)n2CCCN2CCOCC2)c1	.	-3%	0%	.
CCOc1cc(/C=C2\COc3ccccc3C2=O)ccc1OCC(=O)N(C)C	15µM*	?	3%	?
COc1ccccc1NS(=O)(=O)c1cc(NC(=O)c2ccc(Cl)nc2)ccc1Cl	1.7µM*	7.1µM*	2%	3.3µM*
Cc1ccc(O)c(NC(=O)c2cc([N+](=O)[O-])ccc2Cl)c1	9.3µM*	-18%	-3%	30%
Cc1ccc(S(=O)(=O)N(Cc2ccccc2)c2ccccc2C(=O)NCc2cccnc2)cc1	5.2µM*	-1%	18%	20%
CCc1ccc(C(=O)Nc2ccc(OC)c(S(=O)(=O)N3CCOCC3)c2)cc1	0%	8.9µM*	1%	?
CCCCNc1nc2ccccc2n1CC(=O)N1CCc2ccccc2C1	12µM*	2%	?	3.7µM*
Cc1cccc2cc(CN(CC(C)C)S(=O)(=O)c3ccccc3)c(=O)[nH]c12	?	?	4%	13µM*
COc1ccc2oc(C(=O)OCC(=O)NCc3ccc(OC)c(OC)c3)c(C)c2c1	1%	4%	9%	1%
CN(C)S(=O)(=O)Oc1ccc(C(=O)Nc2cccc(C(F)(F)F)c2)cc1	?	11µM*	0%	1.7µM*
CN1c2ccccc2Sc2cc(N)ccc21	?	-3%	?	-15%
COc1ccc(COC(=O)c2ccc(Br)c(S(=O)(=O)N3CCOCC3)c2)cc1F	3.3µM*	?	-26%	?
NC(=O)CSc1nnnn1-c1ccc(OC(F)(F)F)cc1	6%	19%	5%	0.19µM*
C[C@H](CO)N1C[C@H](C)[C@@H](CN(C)Cc2ccc(F)cc2)Oc2ncc(Br)cc2C1=O	.	.	18%	.
COc1ccc(O)c(CN2CCC(n3nccc3NC(=O)C3CCCC3)CC2)c1	13µM*	-18%	8%	?
COc1ccccc1NC(=O)CSc1nnnn1-c1ccc(C(=O)O)cc1	38%	27%	7%	12µM*
CCOC(=O)N1CCC(N2CCCC(C(=O)c3cc(C)c(OC)c(C)c3)C2)CC1 (centres undefined)	?	?	-7%	-16%
Cc1ccc(N(CC(=O)N/N=C/c2ccco2)S(=O)(=O)c2ccccc2)cc1	?	12%	8%	?
O=C(O)COCCN1CCN(C(c2ccccc2)c2ccc(Cl)cc2)CC1 (centres undefined)	6%	0%	0%	.
COc1ccc(C(=O)Nc2ccc(C)c(S(=O)(=O)N3CCCCCC3)c2)cc1	?	32µM*	-5%	0%
Oc1ccc(C2NCc3ccccc3-n3cccc32)cc1Cl (centres undefined)	0.66µM*	16%	-19%	31%
SMILES	Pf growth 48h	HCV inhibitor	AMA1-RON2 inh	Pf growth 96h
CC1OC(O[C@H]2C[C@@H](O)[C@]3(CO)[C@@H]4C(CC[C@]3(O)C2)[C@@]2(O)CC[C@H](C3=CC(=O)OC3)[C@@]2(C)C[C@H]4O)C(O)C(O)C1O (some centres undefined)	-14%	.	.	1.3µM*
CC(Cc1ccc(Cl)cc1)N1CCC(n2nccc2NC(=O)C2CCCC2)CC1 (centres undefined)	10µM*	?	5%	?
COc1ccc(C(=O)NC2CCCc3ccccc32)cc1OC1CCN(C(C)=O)CC1 (centres undefined)	-44%	0%	1%	?
CN(C(=O)CN1C(=O)C2C3CC(C(Br)C3Br)C2C1=O)C1CCCCC1 (centres undefined)	5.9µM*	34%	-9%	1%
Cc1sc2nc(CN3CCOCC3)nc(NS(=O)(=O)c3cc(Cl)ccc3Cl)c2c1C	?	-10%	13%	?
Cc1cc(OCCCCNC(C)C)cc(C(C)C)c1	?	?	-27%	6.6µM*
CCOC(=O)/C=C/C(=O)Nc1ccc(S(=O)(=O)Nc2cc(C)on2)cc1	10µM*	5%	8%	26%
Cc1cccc(-n2nnnc2SCC(=O)Nc2ccc(N3CCN(C)CC3)cc2)c1	?	-13%	-11%	-16%
CC(Sc1nc2ccccc2[nH]1)C(=O)Nc1ccccc1F (centres undefined)	140%	3%	-15%	-24%
CCOC(=O)c1c(C)[nH]c(C(=O)N/N=C/c2cc([N+](=O)[O-])ccc2O)c1C	?	11µM*	4%	?
O=C(Nc1ccc([N+](=O)[O-])cc1Br)c1cc2ccccc2nc1Cl	0.19µM*	-8%	-9%	0.33µM*
Cc1ccc2c(c1)nnn2C1CCN(S(=O)(=O)c2ccc(C(=O)N(C)C3CCCCC3)cc2)CC1	?	13µM*	16%	?
CC(=O)c1ccc(-c2cnc3c(NC=O)cc(-c4ccccc4Oc4ccccc4)cn23)cc1	.	.	66%	.
Oc1c(Cl)cc(Cl)cc1CN1CCN(Cc2ccccc2)CC1	1.2µM*	3%	-19%	0.74µM*
CCCCCCn1c(=O)c(C(=O)Nc2ccncc2)c(O)c2ccccc21	2.9µM*	11%	.	?
Cc1cc(C(=O)CSc2nncn2C)c(C)n1-c1ccccc1	120%	8%	-2%	176%
COc1ccc(-n2nnnc2SCC(N)=O)cc1	0%	6%	-3%	.
O=C(O)c1ccc(Cl)c(S(=O)(=O)Nc2cccc(C(=O)Nc3cccc(C(F)(F)F)c3)c2)c1	7%	-16%	5%	10µM*
CN1C(=O)C(=Cc2ccc(OCCN(C)c3ccccn3)cc2)C(=O)N(C)C1=O	236%	14%	-18%	26%
Cc1ccc(C(=O)O)cc1NC(=O)C1CCCN1S(=O)(=O)c1cccc2nsnc12 (centres undefined)	.	13%	-5%	17µM*
Cn1c(Cn2c(=O)sc3ccccc32)nnc1SCC(=O)N1CCc2ccccc21	5%	20%	-4%	5.2µM*
Cc1[nH]ccc2c1[nH]c1cc(=O)ccc12	13µM*	-18%	5%	10µM*
O=[N+]([O-])c1ccc(-c2ccccc2)c([As](=O)(O)O)c1	12µM*	-24%	-8%	2.1µM*
O=C1C=CC(=Nc2ccc(F)cc2)O1	.	6%	-2%	.
Cc1ccc(-n2ncc3c2CC(C)(C)CC3NC(=O)c2c(C)noc2C)cc1 (centres undefined)	-18%	0%	-9%	?
CCSc1nnc(-c2cccnc2)n1-c1ccc(Cl)c(C)c1	.	9%	-14%	12µM*
CC(C)NC(=O)C1(C)CN(S(C)(=O)=O)CC(=O)N1Cc1ccco1 (centres undefined)	.	.	2%	.

Assay outcomes deposited in PubChem BioAssay by National Center for Advancing Translational Sciences (NCATS).
